Our source for the growth inhibition values is PubChem BioAssay (NCI).

About 79,000 compounds went through this panel and 15% of them were active in at least one assay; those are over-represented in the sample as a whole. A number with no mark means an inactive call. The source made the active and inactive calls. Rule as the data show it: active = growth inhibition above about 70%; inactive = the rest.

One assay can be described thus: NCI Yeast Anticancer Drug Screen. Data for the bub3 strain (AID 167). Conditions: S. cerevisiae bub3 mutant strain, at 50.0 µM, hits give high values. In outline:
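Steps: expose the mutant yeast strain to compound; grow alongside vehicle-treated cultures; measure growth; express inhibition against the vehicle cultures.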
As for `COc1ccc(/C=C(/NC(=O)c2ccccc2)C(=O)O)c(OC)c1C`, the growth inhibition was -17.2%.

Take `Cc1ccc2c(c1)C(OC(=O)Nc1ccccc1)CCC2` (stereo not given): the growth inhibition is 38%.

As to `CC(C)(C)C(=O)N1C(C(=O)O)Cc2ccccc2[C@@H]1Cc1ccccc1` (stereo not given in full), the growth inhibition is -11.1%.

For `O=[N+]([O-])c1cccnc1Sc1nc2ccccc2[nH]1`, the growth inhibition was 21.8%.

Turning to `CCOCC1c2ccccc2CCN1Cc1c[nH]c2ccccc12` (stereo not given), the growth inhibition was 0.6%.

With `C1C2CC3CC1CC(c1nn4c(C56CC7CC(CC(C7)C5)C6)nnc4s1)(C2)C3`, the growth inhibition was -12.4%.

As to `CCC1C[N+]2(C)CCc3cc(OC)c(OC)cc3C2CC1=O` (stereo not given), the growth inhibition is 1.35%.

Turning to `CCCCN=C(OC1C=CCCC1)SC` (stereo not given), the growth inhibition is -4.7%.

Turning to `COc1cc2oc(=O)ccc2cc1[C@@H]1OC(=O)[C@@]2(C)O[C@@H]12`, the growth inhibition is 3.35%.

With `CCCCCCCCCCCCCCCCCCN=C(N)N`, the growth inhibition is -2.25%.

Regarding `CCCCCCCI`, the growth inhibition is 1.65%.

As to `CCCC(C)C(=O)OC(C)CC(C)C` (stereo not given), the growth inhibition is 20.9%.

Regarding `O=C(NCN1CCOCC1)Nc1ccc(Cl)cc1`, the growth inhibition was 8.75%.

`O=C(CN1CCCC1)Nc1ccc2sc3ccccc3c(=O)c2n1`: the growth inhibition was 11%.

With `S=c1[nH]ncc(SCc2ccccc2)c1SCc1ccccc1`, the growth inhibition is 7.1%.

For `O=C(O)C1CSC(c2cccs2)N1` (stereo not given), the growth inhibition was -32.2%.

On to `Nc1nc2c(c(=O)[nH]1)CN(CCCN1CCOCC1)CN2`, for which the growth inhibition is -30%.

For `C/C=C/C1N(C)CCCN1C`, the growth inhibition is -25.9%.

As to `CN(C)CCNC(=O)c1cccc2nc3c(C(=O)NCCN(C)C)cccc3nc12`, the growth inhibition is -34.1%.

In the case of `O=C(c1nc2ccc(Cl)cc2[nH]c1=O)C(O)c1ccc2c(c1)OCO2` (stereo not given), the growth inhibition was -13.2%.

As for `N=C(N)Sc1cc(O)c2ccccc2c1O`, the growth inhibition is 4.1%.

As for `O=C(CCc1ccccc1)NC(=S)Nc1cccc([N+](=O)[O-])c1`, the growth inhibition was 52.2%.

For `Cc1ccc(NC(=O)Nc2cccc(Cl)c2C)cc1C`, the growth inhibition was 8.45%.

For `CCOC(=O)/C(Cc1cnc2ccccc2n1)=N\O`, the growth inhibition was 5.7%.

For the compound `CN(C)C(=O)C1CCC(=O)N1` (stereo not given), the growth inhibition was 10.6%.

For `CN1C(NC(=O)C(C)(C)O)C(C)(C)C(C)(C)C1NC(=O)C(C)(C)O` (stereo not given), the growth inhibition is 26.8%.

Regarding `O=C(CCc1cc(O)cc(O)c1)NCCc1cc(OCc2ccccc2)cc(OCc2ccccc2)c1`, the growth inhibition was 27.1%.

Turning to `Cc1ccc(S(=O)(=O)N2CCCCC2)cc1`, the growth inhibition is -6.75%.

Regarding `CC(CCCSC(=N)N)SC(=N)N` (stereo not given), the growth inhibition was -2.2%.

Take `O=Cc1ccc(O)cn1`: the growth inhibition was 1.75%.

On to `CCN(CC)CCOC(=O)c1ccc(N=Nc2ccc(O)cc2)cc1`, for which the growth inhibition was 1%.

As to `CC(C)OC/N=C(/N)NC#N`, the growth inhibition is -10.1%.

On to `CC1(C)COC(c2ccc(Cl)cc2)OC1`, for which the growth inhibition is 19.5%.

Turning to `NC(=O)C(CCN1CCCCC1)c1ccccc1` (stereo not given), the growth inhibition is 5.45%.

Take `c1ccc(N2CCN(c3ccccn3)CC2)nc1`: the growth inhibition was -13.7%.

Take `N#Cc1cc2ccccc2n(Cc2ccccc2)c1=O`: the growth inhibition is 3.75%.

Consider `CNCC(O)(C(=O)O)C(=O)O`, for which the growth inhibition is -29.1%.

Take `CC(I)CNC1=NCC(=O)N1` (stereo not given): the growth inhibition is 13.1%.

Consider `Nc1ccc(C(C(=O)O)c2ccccc2)cc1Cl` (stereo not given), for which the growth inhibition was 12.3%.

In the case of `COc1ccccc1C1C2=C(COC2=O)Oc2cc3c(cc21)OCO3` (stereo not given), the growth inhibition is 0.4%.

A short description of another assay: NCI Yeast Anticancer Drug Screen. Data for the mlh1 rad18 strain (AID 175). The following applies: S. cerevisiae mlh1 rad18 strain growth inhibition; at 50.0 µM; hits give high values. In outline: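 Growth inhibition of the yeast strain was measured after compound exposure and expressed relative to vehicle-treated controls. The strain carries defined defects in DNA damage repair.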
For `COc1ccc(/C=C(/NC(=O)c2ccccc2)C(=O)O)c(OC)c1C`, the growth inhibition is -7.65%.

On to `Cc1ccc2c(c1)C(OC(=O)Nc1ccccc1)CCC2` (stereo not given), for which the growth inhibition is 5.1%.

Regarding `CC(C)(C)C(=O)N1C(C(=O)O)Cc2ccccc2[C@@H]1Cc1ccccc1` (stereo not given in full), the growth inhibition was -29.5%.

Turning to `O=[N+]([O-])c1cccnc1Sc1nc2ccccc2[nH]1`, the growth inhibition was 6.2%.

Turning to `CCOCC1c2ccccc2CCN1Cc1c[nH]c2ccccc12` (stereo not given), the growth inhibition is -4.55%.

Regarding `C1C2CC3CC1CC(c1nn4c(C56CC7CC(CC(C7)C5)C6)nnc4s1)(C2)C3`, the growth inhibition was -17.9%.

`CCC1C[N+]2(C)CCc3cc(OC)c(OC)cc3C2CC1=O` (stereo not given): the growth inhibition is 7%.

As for `CCCCN=C(OC1C=CCCC1)SC` (stereo not given), the growth inhibition was -7.7%.

As for `COc1cc2oc(=O)ccc2cc1[C@@H]1OC(=O)[C@@]2(C)O[C@@H]12`, the growth inhibition is -2.85%.

For `CCCCCCCCCCCCCCCCCCN=C(N)N`, the growth inhibition was 10.8%.

As for `CCCCCCCI`, the growth inhibition was 23.8%.

Turning to `CCCC(C)C(=O)OC(C)CC(C)C` (stereo not given), the growth inhibition was 15.6%.

Take `O=C(NCN1CCOCC1)Nc1ccc(Cl)cc1`: the growth inhibition was -3.25%.

`O=C(CN1CCCC1)Nc1ccc2sc3ccccc3c(=O)c2n1`: the growth inhibition is 3.55%.

Consider `S=c1[nH]ncc(SCc2ccccc2)c1SCc1ccccc1`, for which the growth inhibition was 7.55%.

On to `O=C(O)C1CSC(c2cccs2)N1` (stereo not given), for which the growth inhibition is -8.1%.

For `Nc1nc2c(c(=O)[nH]1)CN(CCCN1CCOCC1)CN2`, the growth inhibition was 0%.

As for `C/C=C/C1N(C)CCCN1C`, the growth inhibition is 8.55%.

With `CN(C)CCNC(=O)c1cccc2nc3c(C(=O)NCCN(C)C)cccc3nc12`, the growth inhibition is -40.5%.

For the compound `O=C(c1nc2ccc(Cl)cc2[nH]c1=O)C(O)c1ccc2c(c1)OCO2` (stereo not given), the growth inhibition is 5.2%.

Consider `N=C(N)Sc1cc(O)c2ccccc2c1O`, for which the growth inhibition is -2%.

As for `O=C(CCc1ccccc1)NC(=S)Nc1cccc([N+](=O)[O-])c1`, the growth inhibition was 86% (active).

For the compound `Cc1ccc(NC(=O)Nc2cccc(Cl)c2C)cc1C`, the growth inhibition was -15.9%.

With `CCOC(=O)/C(Cc1cnc2ccccc2n1)=N\O`, the growth inhibition is -24.9%.

Consider `CN(C)C(=O)C1CCC(=O)N1` (stereo not given), for which the growth inhibition was -0.3%.

With `CN1C(NC(=O)C(C)(C)O)C(C)(C)C(C)(C)C1NC(=O)C(C)(C)O` (stereo not given), the growth inhibition was 29.6%.

`O=C(CCc1cc(O)cc(O)c1)NCCc1cc(OCc2ccccc2)cc(OCc2ccccc2)c1`: the growth inhibition is -42.6%.

Consider `Cc1ccc(S(=O)(=O)N2CCCCC2)cc1`, for which the growth inhibition was -20.5%.

For `CC(CCCSC(=N)N)SC(=N)N` (stereo not given), the growth inhibition is 12.6%.

For the compound `O=Cc1ccc(O)cn1`, the growth inhibition was -0.75%.

Consider `CCN(CC)CCOC(=O)c1ccc(N=Nc2ccc(O)cc2)cc1`, for which the growth inhibition is -5.7%.

As to `CC(C)OC/N=C(/N)NC#N`, the growth inhibition was -6.5%.

On to `CC1(C)COC(c2ccc(Cl)cc2)OC1`, for which the growth inhibition was 26.1%.

`NC(=O)C(CCN1CCCCC1)c1ccccc1` (stereo not given): the growth inhibition is 24.8%.

In the case of `c1ccc(N2CCN(c3ccccn3)CC2)nc1`, the growth inhibition is -5.1%.

With `N#Cc1cc2ccccc2n(Cc2ccccc2)c1=O`, the growth inhibition was -9.55%.

On to `CNCC(O)(C(=O)O)C(=O)O`, for which the growth inhibition was -7.95%.

On to `CC(I)CNC1=NCC(=O)N1` (stereo not given), for which the growth inhibition is 13%.

As to `Nc1ccc(C(C(=O)O)c2ccccc2)cc1Cl` (stereo not given), the growth inhibition is 5.65%.

Consider `COc1ccccc1C1C2=C(COC2=O)Oc2cc3c(cc21)OCO3` (stereo not given), for which the growth inhibition was -11.9%.
